For part of these data: Measured potencies and affinities stand elsewhere. The source made the active and inactive calls. Unless noted, how the calls were made is not given here.
Assays:
[1] = target: Cell division control protein 42 homolog (Homo sapiens) (UniProt P60953); experiment: activated mutant Cdc42 GTP-binding inhibitors, dose response, biochemical, multiplex bead flow cytometry, Bodipy-FL-GTP (AID 1333;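 active means fitted half-maximal concentration within the tested dose range, moderate curve steepness, a statistically real signal drop, and little compound fluorescence or tag-binding interference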)
[2] = target: Cell division control protein 42 homolog (Homo sapiens) (UniProt P60953); experiment: wildtype Cdc42 GTP-binding inhibitors, dose response, biochemical, multiplex bead flow cytometry, Bodipy-FL-GTP (AID 1334;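 active means fitted half-maximal concentration within the tested range, moderate curve steepness, significant signal drop, and little compound fluorescence or bead-linkage interference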); details: bead-based flow cytometry, Bodipy-FL-GTP binding to GST-Cdc42; at 100 µM (top of the series) unless noted
[3] = target: GTPase HRas (Homo sapiens) (UniProt P01112); experiment: inhibitors of GTP binding to wildtype Ras, dose response, biochemical, multiplex bead flow cytometry (AID 1335;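 active means fitted half-maximal concentration within 10 nM to 100 µM, steepness 0.5 to 2, significant signal drop, low assay interference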); details: bead-based flow cytometry, Bodipy-GTP binding to GST-Ras; at 100 µM (top of the series) unless noted
[4] = test system: Ras-related protein Rab-7a (dog), GTP binding; experiment: Rab7 GTP binding inhibitors, potency, dose response, biochemical, wildtype, multiplex bead flow cytometry (AID 1336)
[5] = target: Ras-related C3 botulinum toxin substrate 1 (Homo sapiens) (UniProt P63000); experiment: wildtype Rac1 GTP binding inhibitors, dose response, biochemical, multiplex bead flow cytometry (AID 1340;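 active means dose curve with midpoint inside tested range, moderate steepness, plateau gap beyond fit error, low compound glow and bead-link interference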); details: GST-Rac1 beads, Bodipy-FL-GTP binding; at 100 µM (top of the series) unless noted
[6] = target: GTPase HRas (Homo sapiens) (UniProt P01112); experiment: activated Ras mutant GTP binding inhibitors, dose response, biochemical, multiplex bead flow cytometry (AID 1341;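 active means dose-response curve with midpoint inside the tested range, moderate steepness, significant amplitude and little compound fluorescence or bead-attachment interference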;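 further: GST-tagged constitutively activated Ras mutant immobilized on beads and multiplexed with other GTPases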)

Sequence of GTPase HRas (Homo sapiens) (P01112 whole entry, looked up): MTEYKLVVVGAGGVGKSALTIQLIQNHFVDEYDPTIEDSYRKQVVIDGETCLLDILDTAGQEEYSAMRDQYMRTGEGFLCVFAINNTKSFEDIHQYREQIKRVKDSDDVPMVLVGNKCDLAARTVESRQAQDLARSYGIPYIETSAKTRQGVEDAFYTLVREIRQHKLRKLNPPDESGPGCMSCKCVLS
Sequence of Cell division control protein 42 homolog (Homo sapiens) (P60953 whole entry, looked up): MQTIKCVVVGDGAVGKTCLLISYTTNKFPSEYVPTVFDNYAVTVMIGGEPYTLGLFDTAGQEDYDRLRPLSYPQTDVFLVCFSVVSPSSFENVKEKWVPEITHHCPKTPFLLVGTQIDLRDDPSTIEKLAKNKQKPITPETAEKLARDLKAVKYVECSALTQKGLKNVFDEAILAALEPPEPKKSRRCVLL

Compound	outcome [1]	fluorescence, percent of control (lower = inhibition) [2] [%]	GTP binding, percent of control [3] [%]	outcome [4]	GTP binding signal, raw median fluorescence (lower = inhibition) (MCF (arbitrary fluorescence units)) [5]	outcome [6]
Cc1cc(C(F)F)n2nc(C(=O)Nc3ccc(S(=O)(=O)NC45CC6CC(CC(C6)C4)C5)cc3)nc2n1	inactive	35	82.9	inactive	254	inactive
COc1ccc(C(=O)N/N=c2\oc3ccccc3cc2C(N)=O)cc1	inactive	36.1	82.6	inactive	207	inactive
Cn1cc([C@@H]2C[C@H]3CN(Cc4cccc(Cl)c4)C(=O)[C@]34CCCN24)c2ccccc21	inactive	61.3	111	inactive	276	inactive
Cc1cc2ccccn2c1C(=O)c1cc([N+](=O)[O-])cc([N+](=O)[O-])c1	inactive	37.4	85.6	inactive	270	inactive
S=C(NCCc1ccccc1)N1CCn2cccc2C1c1cccnc1 (stereo not given)	inactive	28	63.3	inactive	227	inactive
CC(=O)Nc1ccc(Nc2ccc3c4c(cc(=O)n3C)-c3ccccc3C(=O)c24)cc1	inactive	34.8	80.5	inactive	205	inactive
OC(CN1CCN(Cc2ccc3c(c2)OCO3)CC1)c1c[nH]c2ccccc12 (stereo not given)	inactive	36.1	78.7	inactive	281	inactive
CCCCNC(=O)c1cc([N+](=O)[O-])[nH]n1	inactive	56.1	74.5	inactive	282	inactive
CCOC(=O)Cn1nnnc1CN(Cc1cccs1)Cc1cc2cc(C)ccc2[nH]c1=O	inactive	98.4	178	inactive	187	inactive
Cc1c(CCC(=O)O)c(=O)oc2cc3occ(-c4ccc(F)cc4)c3cc12	inactive	29.1	72.6	inactive	160	inactive
O=C(/C=C/c1ccccc1)NC(NC(=S)Nc1ccc(C(=O)O)cc1)C(Cl)(Cl)Cl (stereo not given)	inactive	35.2	78.3	inactive	178	inactive
O=C(COC(=O)/C=C/c1ccc(Cl)cc1)Nc1ccc2c(c1)OCCO2	inactive	40.2	59.5	inactive	162	inactive
COc1cccc(CNCc2sc(C(=O)O)cc2C)c1OC	inactive	61.7	80.7	inactive	35	inactive
COc1cc(/C=N/NC(=S)Nc2cccnc2)cc(OC)c1O	inactive	31.8	72	inactive	163	inactive
NC(=S)N=Nc1c(O)[nH]c2c(Br)cc(Br)cc12	inactive	32.3	73	inactive	198	inactive
CCOC(=O)c1nn(-c2ccccc2)c(=O)cc1SC(C)C	inactive	51.2	61.6	inactive	204	inactive
O=C(COn1nnc2ccc(Cl)cc21)NCc1ccccc1	inactive	89.6	154	inactive	183	inactive
CCn1c(SCC(=O)O)nnc1-c1cc2c(C)nn(-c3ccccc3)c2s1	inactive	25.1	64.4	inactive	128	inactive
CCN(CC)c1ccc(-c2nn3c(-c4cccnc4)nnc3s2)cc1	inactive	72.7	46.9	inactive	126	inactive
COc1cc(/C=C/C(=O)Nc2ccc3nc4n(c(=O)c3c2)CCCC4)cc(OC)c1OC	inactive	32.7	72	inactive	200	inactive

Compound	outcome [1]	fluorescence, percent of control (lower = inhibition) [2] [%]	GTP binding, percent of control [3] [%]	outcome [4]	GTP binding signal, raw median fluorescence (lower = inhibition) (MCF (arbitrary fluorescence units)) [5]	outcome [6]
O=C(NCc1ccc(F)cc1)C(c1ccccc1)N(CC1CCCO1)C(=O)Cn1nnc2ccccc21 (stereo not given)	inactive	53.6	70.1	inactive	0	inactive
CCOc1ccc(-n2c(C)nc3cc(C(=O)NCc4ccc5c(c4)OCO5)ccc32)cc1	inactive	41.7	62.5	inactive	163	inactive
CC(C)Sc1nc(-c2ccccc2)cc(=O)[nH]1	inactive	88.8	156	inactive	170	inactive
Cc1ccc(-n2nc3c(=S)[nH]nc(C)c3c2C)cc1	inactive	54.7	66.3	inactive	201	inactive
Cc1n[nH]c(=S)c2nn(-c3ccccc3)c(C)c12	inactive	47.4	63.6	inactive	188	inactive
O=C(N/N=C/c1c(O)n(Cc2ccccc2)c(=O)c2ccccc12)c1cccnc1	inactive	18.5	75.7	inactive	87	inactive
Cc1nnc(N2CCOCC2)c2nn(-c3cccc(Cl)c3)c(C)c12	inactive	204	209	inactive	306	inactive
Cc1ccc(-c2c(C(=O)O)c(C(=O)O)c3n2CCC3)cc1	inactive	32.3	78.1	inactive	239	inactive
Cc1cc(C)c2sc(N(CCN(C)C)C(=O)c3cc(Cl)sc3Cl)nc2c1	inactive	33.6	78.8	inactive	283	inactive
CC(C)NC(=S)N=Nc1c(O)[nH]c2ccc([N+](=O)[O-])cc12	inactive	29.1	67.1	inactive	128	inactive
COc1ccccc1N1CCN(S(=O)(=O)c2cccc(F)c2)CC1	inactive	49	62.4	inactive	213	inactive
O=C(CN1CCN(c2ccc(O)cc2)CC1)Nc1cc(S(=O)(=O)N2CCCCC2)ccc1Cl	inactive	35.8	87.7	inactive	281	inactive
O=C1c2ccccc2C(=O)N1CCCCN(C(=O)c1cc2ccccc2oc1=O)c1ccc(Cl)cc1	inactive	51.3	60.9	inactive	210	inactive
COc1ccc(C2(CNC(=O)C(c3ccccc3)c3ccccc3)CCOCC2)cc1OC	inactive	34	80.6	inactive	276	inactive
CN1CCN(S(=O)(=O)c2cccc(C(=O)Nc3sc4c(c3C(N)=O)CCCC4)c2)CC1	inactive	43.6	57.3	inactive	150	inactive
COc1ccc(OCC(=O)Nc2nonc2NC(=O)COc2ccc(OC)cc2)cc1	inactive	38.2	79.5	inactive	234	inactive
O=C(O)/C=C\C(=O)Nc1cccc(C(=O)Nc2cccc(O)c2)c1	inactive	38.6	84.2	inactive	162	inactive
Cc1cccc(COc2nc3ccccc3cc2C(=O)O)c1	inactive	54.8	213	inactive	52.2	inactive
CCOc1cc(/C=N/NC(=O)c2cc(-c3cccnc3)nc3ccccc23)ccc1O	inactive	33.8	80.2	inactive	188	inactive
N#CC(c1ccc(Cl)nn1)c1ccc(Cl)cc1Cl (stereo not given)	inactive	34.5	77.7	inactive	263	inactive

Compound	outcome [1]	fluorescence, percent of control (lower = inhibition) [2] [%]	GTP binding, percent of control [3] [%]	outcome [4]	GTP binding signal, raw median fluorescence (lower = inhibition) (MCF (arbitrary fluorescence units)) [5]	outcome [6]
O=C(Nc1cc(S(=O)(=O)Nc2ccccc2Cl)ccc1O)c1sc2cc(Cl)ccc2c1Cl	inactive	35.5	81.2	inactive	248	inactive
COc1ccc(CNc2nc3c(c(=O)n(Cc4ccc(Br)cc4)c(=O)n3C)n2C)cc1	inactive	32	83.8	inactive	222	inactive
COc1ccc([N+](=O)[O-])cc1NC(=S)NC(NC(=O)Cc1ccc(OC)c(OC)c1)C(Cl)(Cl)Cl (stereo not given)	inactive	75.7	139	inactive	151	inactive
CC(=O)Nc1cccc(C#CC(=O)c2ccc([N+](=O)[O-])cc2)c1	inactive	39.8	178	inactive	104	inactive
Cc1cccc(CNc2ncccc2C(=O)O)c1	inactive	61.9	224	inactive	57	inactive
Cc1c(C=O)c2ccccn2c1C(=O)c1cccc([N+](=O)[O-])c1	inactive	31.4	76.8	inactive	242	inactive
O=C(O)c1cc2ccccc2nc1OCc1ccccc1	inactive	49.1	200	inactive	46.4	inactive
Cc1nn(CCc2nn[nH]n2)c2nc(-c3ccc(C4CCCCC4)cc3)cc(C(F)(F)F)c12	inactive	22.1	79.4	inactive	249	inactive
O=C(Nc1ccc(N2CCOCC2)c(Cl)c1)c1ncn[nH]1	inactive	104	203	inactive	241	inactive
CC(C)n1c(O)c(N=Nc2ccc(Cl)nn2)c2ccccc21	inactive	69.1	78.2	inactive	196	inactive
C=CCN(CC=C)S(=O)(=O)c1ccc(C(=O)Nc2nc3c(s2)CCc2ccccc2-3)cc1	inactive	51.4	57.3	inactive	0	inactive
CCCCn1c(O)c(N=NC(=O)c2ccccc2NS(=O)(=O)c2cccs2)c2ccccc21	inactive	37.3	87.8	inactive	280	inactive
CCC(Oc1ccc2ccccc2c1)C(=O)O (stereo not given)	inactive	123	156	inactive	190	inactive
Cc1ccc(Nc2nc(-c3c(C)nc4ncccn34)cs2)cc1	inactive	29.8	43.7	inactive	103	inactive
O=C(N/N=C/c1ccc([N+](=O)[O-])o1)c1cn(-c2ccccc2)nc1-c1ccc(Cl)cc1	inactive	31.7	77	inactive	207	inactive
COc1cc(/C=N/Nc2nncn2/N=C/c2ccc(O)c(OC)c2)ccc1O	inactive	30.7	68.3	inactive	147	inactive
Cc1ccc(N=Nc2c(N)[nH]n3c(=O)c4c(nc23)CCCC4)cc1	inactive	31.3	72.8	inactive	166	inactive
Cc1cccc(Nc2nc(NCc3ccco3)c3ccccc3n2)c1	inactive	39.2	54.7	inactive	142	inactive
Cc1ccc(/C=N/NC(=O)C2CCN(Cc3ccc(F)cc3Cl)CC2)o1	inactive	39	82.7	inactive	241	inactive
COc1c(C)cc(Br)cc1C(=O)O	inactive	46.9	97	inactive	59.3	inactive

From PubChem BioAssay
